Luc counter: blocks Kinase-Glo luciferase, a counter-screen artifact | Q27757 | Kinase-Glo luciferase, ATP luminescence, 8 min | Potency, µM (series often up to 38.3 µM), inactives show at the top dose activity change, negative = inhibition, hits mostly inhibitors | 200,000 tested, 0.28% active; also: nearly all actives have a fitted effect of over 60% in size
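Luminescence was the read-out, taken after 8-minute incubation at ambient temperature. Luciferase turned over luciferin with 10 uM ATP in imidazole pH 7.2 buffer containing KCl, MgCl2, Tween 20 and BSA.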
RORg inh: inhibitors of mouse ROR gamma transcriptional activity; P51450; Drosophila S2 Gal4-RORgamma UAS-luciferase reporter, 20 h; Potency, µM (titrated, usually from 53.6 µM), for inactives: at the highest dose activity change, negative = inhibition, most hits filed as inhibitors; AID 2551; 310,000 tested, 5.4% active; also: nearly all actives have a fitted effect of over 60% in size
Target sequence (P51450 whole entry, looked up, the tested form may be a part): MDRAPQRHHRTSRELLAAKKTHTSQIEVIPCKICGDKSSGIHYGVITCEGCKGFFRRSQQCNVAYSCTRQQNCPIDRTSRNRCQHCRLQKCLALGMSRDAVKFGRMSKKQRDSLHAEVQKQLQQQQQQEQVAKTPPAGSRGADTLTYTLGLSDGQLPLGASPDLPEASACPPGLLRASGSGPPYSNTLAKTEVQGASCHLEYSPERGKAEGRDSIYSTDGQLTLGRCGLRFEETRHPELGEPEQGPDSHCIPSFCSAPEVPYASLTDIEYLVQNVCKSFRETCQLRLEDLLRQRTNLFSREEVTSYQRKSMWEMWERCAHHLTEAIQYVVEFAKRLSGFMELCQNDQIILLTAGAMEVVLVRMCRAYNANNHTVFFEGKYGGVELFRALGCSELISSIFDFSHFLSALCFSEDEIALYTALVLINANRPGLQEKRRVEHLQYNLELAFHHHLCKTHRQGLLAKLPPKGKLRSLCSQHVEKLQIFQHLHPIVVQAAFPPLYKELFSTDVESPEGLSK
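Read-out: Photinus luciferase luminescence; inhibitors lower reporter signal. Insect Schneider cells with Gal4-ROR gamma fusion under metallothionein promoter, UAS reporter; 700 uM final copper sulfate induction, 20 hr, ambient temperature.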
Gal4-VP16 FLuc: inhibits Gal4-VP16 luciferase reporter, ROR gamma counter-screen. Drosophila S2 Gal4-VP16 UAS-luciferase, luminescence, 20 h. Potency, µM (series often up to 53.6 µM), for the others: top-dose activity, negative = inhibition, actives largely listed as inhibitors. 310,000 tested, 3.5% active. AID 2546;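 also: Gal4-VP16 expression switched on by copper sulfate through the metallothionein promoter; nearly all actives have a fitted effect of over 50% in size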
Active calls of the source: *; [ ] = dose if it differs, or a comment. Only some compounds are listed: those with a hit (about 6.2% of all), similar ones and a draw of the others. Calls follow the shape of the dose curve; as a rule, active = well fitted curve in the direction sought with a large enough effect; inconclusive = small, poorly fitted or top-dose-only effect, or another doubt; inactive = no such curve, though single readings can be large; an effect the other way counts as inactive or inconclusive. % is scaled to controls: 0 for no effect and ±100 for the full control effect; potency is read from the fitted curve at half-maximal effect.

Cn1c(N/N=C/c2c[nH]c3ccccc23)nc2ccccc21 was read as Luc counter -6.8%, RORg inh 1µM* and Gal4-VP16 FLuc 3.98µM*.
`Cc1ccc(OC(=O)c2sc(Cl)nc2C)cc1C` gave Luc counter -2.1%, RORg inh inconclusive and Gal4-VP16 FLuc -2.6%.
Cc1cc(C)n(-c2nnc(C)n2N)n1 was read as RORg inh -1.1% and Gal4-VP16 FLuc 3.9%.
Cc1cc(C)nc(SCC(=O)Nc2ccc(S(=O)(=O)Nc3ncccn3)cc2)n1 was read as Luc counter -1.5%, RORg inh 1.4% and Gal4-VP16 FLuc inconclusive.
For CC(C)C[C@H](NC(=O)c1nc[nH]c1C(=O)NCc1ccc(CNC(=O)OC(C)(C)C)cc1)C(=O)OC(C)(C)C the results were RORg inh 12.6µM* and Gal4-VP16 FLuc inconclusive.
For CC/C(=N\NC(=O)c1ccc(CN(C)S(=O)(=O)c2ccc(C)cc2)cc1)c1ccc(OC(F)F)cc1 the results were Luc counter -2.8%, RORg inh -41.7% and Gal4-VP16 FLuc inconclusive.
For CCOC(=O)CNC(=O)COc1coc(CN2CCN(c3ccccc3F)CC2)cc1=O the results were RORg inh -1.7% and Gal4-VP16 FLuc 4.5%.
`Nc1ccccc1N=Nc1ccccc1N` gave RORg inh 10µM* and Gal4-VP16 FLuc inconclusive.
Screening O=C(N/N=C/c1cccs1)c1ccccn1 returned Luc counter inconclusive, RORg inh 14.1µM* and Gal4-VP16 FLuc inconclusive.
Cn1c2ccccc2c(=O)c2cc(C#CC3(O)CCCCC3)ccc21 was read as RORg inh 11.2µM* and Gal4-VP16 FLuc 15.8µM*.
Screening COc1cc(/C=C/c2ccc3cccc(O)c3n2)cc(Cl)c1OC returned RORg inh 0.794µM* and Gal4-VP16 FLuc 4.47µM*.
Screening CCN1C(=O)[C@H]2[C@H]3[C@H](O)[C@H](O)C/C(=N\O[C@H](C)c4cn([C@H](CO)Cc5ccccc5)nn4)[C@@H]3CC[C@H]2C1=O returned Luc counter -0.4%, RORg inh 6.0% and Gal4-VP16 FLuc 4.5%.
Screening Cc1ccc(-n2ncc3c(NCc4ccco4)ncnc32)c(C)c1 returned Luc counter 2.5%, RORg inh inconclusive and Gal4-VP16 FLuc 11.0%.
Screening COc1ccc(-c2[nH]ncc2CN(C)Cc2ccccn2)c(OC)c1 returned Luc counter -0.4%, RORg inh -1.8% and Gal4-VP16 FLuc 4.0%.
Screening c1ccc(CNc2ccnc(-c3ccc4c(c3)OCO4)n2)cc1 returned Luc counter -3.2%, RORg inh 32.5% and Gal4-VP16 FLuc -4.7%.
`COc1cc(/C=C2/NC(=O)NC2=O)cc(Br)c1OCc1ccc(C(=O)O)cc1` gave Luc counter 10.5%, RORg inh 15.0% and Gal4-VP16 FLuc 1.7%.
For Cn1c2ccccc2c(=O)c2ccc(C#CC3(N)CCCCC3)cc21 the results were RORg inh -36.5% and Gal4-VP16 FLuc -11.5%.
For C(=N\Nc1nc2ccccc2s1)/c1ccco1 the results were Luc counter 4.0%, RORg inh 11.2µM* and Gal4-VP16 FLuc inconclusive.
`NS(=O)(=O)c1ccc(NC(=S)NCc2ccc(Cl)cc2)cc1` gave Luc counter 1.7%, RORg inh 44.4% and Gal4-VP16 FLuc -12.7%.
For COc1ccc(S(=O)(=O)NCc2cccs2)cc1 the results were Luc counter -1.3%, RORg inh -11.9% and Gal4-VP16 FLuc -3.2%.
For COc1ccc(-c2coc3c(O)c(OC)ccc3c2=O)cc1 the results were Luc counter -12.1%, RORg inh inconclusive and Gal4-VP16 FLuc inconclusive.
Screening CC(=O)NCCc1ccc(O)c(O)c1 returned Luc counter -3.5%.
`COc1ccc2[nH]c3c(N4CCc5ccccc5C4)ncnc3c2c1` gave RORg inh inconclusive and Gal4-VP16 FLuc 12.6µM*.
Cc1ccc(S(=O)(=O)NCc2cc(=O)n(C)c(=O)n2C)cc1C was read as RORg inh -2.2% and Gal4-VP16 FLuc inconclusive.
Cn1cc(CN2CCC(Oc3ccc(C(=O)N4CCCCC4)cc3)CC2)cn1 was read as RORg inh -25.6% and Gal4-VP16 FLuc 3.4%.
Screening COc1ccc2c(c1)O[C@@H](c1ccc3c(c1)OCO3)[C@H](OC(=O)NS(=O)(=O)c1ccc(C)cc1)C2=O returned Luc counter 0.0%, RORg inh inconclusive and Gal4-VP16 FLuc -3.6%.
`O=C(c1cc2sccc2n1Cc1ccc(F)cc1)N1CCN(c2nc3ccccc3s2)CC1` gave Luc counter 1.1%, RORg inh inconclusive and Gal4-VP16 FLuc 11.2µM*.
CN(C)c1cnn(-c2ccccc2)c(=O)c1Cl was read as Luc counter 1.3%, RORg inh -22.2% and Gal4-VP16 FLuc -10.7%.
For Cc1cc(C)c(NC(=O)CN2C(=O)CC(C)S(=O)(=O)c3ccccc32)c(C)c1 (stereo unspecified) the results were RORg inh -0.2% and Gal4-VP16 FLuc 1.4%.
Screening S=c1nc(-c2ccccc2)c(-c2ccccc2)n[nH]1 returned RORg inh 8.91µM* and Gal4-VP16 FLuc -19.9%.
CN(Cc1cc([N+](=O)[O-])c2cccnc2c1O)C1CCCCC1 was read as Luc counter -4.5%, RORg inh 3.98µM* and Gal4-VP16 FLuc inconclusive.
For O=C(N/N=C/c1ccccn1)c1cc(-c2ccccc2Cl)n[nH]1 the results were Luc counter -0.4%, RORg inh 15.8µM* and Gal4-VP16 FLuc -2.7%[10 µM].
For O=C(/C=C/c1ccc(Cl)cc1Cl)NC(=S)Nc1ccc(CN2CCOCC2)cc1 the results were Luc counter 4.2%, RORg inh 3.55µM* and Gal4-VP16 FLuc 4.47µM*.
Screening O=c1c2ccccc2nc(/C=C/c2ccc([N+](=O)[O-])cc2)n1CCCO returned Luc counter 5.9%, RORg inh 4.8% and Gal4-VP16 FLuc 5.5%.
Screening O=C(O)CCN1C(=O)c2ccc(NC(=O)Cc3ccc(Cl)cc3)cc2C1=O returned RORg inh -3.6% and Gal4-VP16 FLuc -6.6%.
Screening O=C(CCN1C(=O)/C(=C/c2ccccc2Cl)SC1=S)N1CCOCC1 returned RORg inh 7.08µM* and Gal4-VP16 FLuc inconclusive.
For COc1cc(NC(=S)Nc2ncccc2C)cc(OC)c1OC the results were Luc counter -1.5%, RORg inh 12.6µM* and Gal4-VP16 FLuc -5.4%[10 µM].
O=[N+]([O-])c1ccc(Cl)c2cccnc12 was read as Luc counter 3.7%, RORg inh 20.9% and Gal4-VP16 FLuc -12.3%.
Cc1cccc(N2CCN(C(=S)Nc3ccc4nc(N5CCN(C)CC5)cc(C)c4c3)CC2)c1C was read as Luc counter -3.7%, RORg inh 4.47µM* and Gal4-VP16 FLuc 4.47µM*.
For Cc1ccc(CSc2nnc(SCC(=O)N/N=C/C=C/c3ccco3)s2)cc1 the results were Luc counter -0.5%, RORg inh 7.08µM* and Gal4-VP16 FLuc 11.2µM*.
`C=C(C)C(=O)OC1(C(F)(F)F)Oc2cc(C)ccc2NC1=O` (stereo unspecified) gave Luc counter 10.5%, RORg inh 14.1µM* and Gal4-VP16 FLuc inconclusive.
